{"source": "PubChem BioAssay (NCI)", "note": "Compounds without any hit were thinned out: in the full panel of roughly 83,000, 20% have a hit.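 Percent growth is the endpoint: 0 to 100 indicates growth inhibition (40 means 60% inhibition), 0 means no net growth, and negative values indicate cell death.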 Unmarked numbers belong to inactive results. Calls of active or inactive are those of the source. How the source made its calls: active means growth percent below 10; inactive means the rest.", "data": [{"system": "IGROV1 ovarian", "test": "NCI-60 one-dose screen, 48 h (100 = growth as untreated, 0 = no growth, -100 = all killed)", "settings": "10 µM unless noted", "values": [{"compound": "O=C1Nc2ccccc2/C1=C\\c1cccc(/C=C2/C(=O)Nc3ccccc32)n1", "growth": "-66.8% (active)"}, {"compound": "COc1ccc(/C=N/NC(=O)c2cccc3cc[nH]c23)cc1O", "growth": "36.4%"}, {"compound": "CCN1C(=O)N(CC)C2C1NN=c1s/c(=C3\\C(=O)Nc4ccccc43)c(=O)n12", "note": "(stereo unspecified)", "growth": "35.2%"}, {"compound": "CC(C)(O)C1CCCN1C(=O)c1ccccc1I", "note": "(stereo unspecified)", "growth": "87.6%"}, {"compound": "O=C1NC(=S)NC(=O)C1=Cc1cccc(C=C2C(=O)NC(=S)NC2=O)c1", "growth": "107%"}, {"compound": "Cn1c2c(Cl)c(Cl)ccc2c2cc(N)[nH]c(=O)c21", "growth": "54.7%"}, {"compound": "COc1ccc(-c2cnnc3c(-c4cccc(C(F)(F)F)c4)cnn23)cc1", "growth": "64.1%"}, {"compound": "O=C1Nc2c(ccc(Cl)c2Cl)/C1=C/c1ccc([N+](=O)[O-])cc1", "growth": "98.6%"}, {"compound": "COc1ccc(-c2nc(SCC(C)C)nc(N/N=C(/C)c3ccc(OC)c(OC)c3)c2C#N)cc1", "growth": "78.8%"}, {"compound": "NS(=O)(=O)c1cccc(NC(=O)C(=O)C2C(=O)Nc3ccccc32)c1", "note": "(stereo unspecified)", "growth": "76.4%"}, {"compound": "O=S(=O)(c1cccc(NC2=Nc3cccc4cccc2c34)c1)N1CCCC1", "growth": "80%"}, {"compound": "CCOC(=O)c1c(SC)nn(-c2cc(=O)[nH]c3ccc(Br)cc23)c1N", "growth": "102%"}, {"compound": "CC(=O)c1c[nH]c2ccc(-c3ccnc(Nc4ccc(NC(=O)C5CCCC5)c(CN5CCOCC5)c4)n3)cc12", "growth": "-14.8% (active)"}, {"compound": "COc1ccc(/C=C(/c2ccccc2)[N+](=O)[O-])cc1", "growth": "-26.1% (active)"}, {"compound": "O=C1Nc2c(ccc(Cl)c2Cl)/C1=C/c1ccccn1", "growth": "73.1%"}, {"compound": "CCN(CCNc1cc(OC)cc2cccnc12)CCc1ccccc1", "growth": "94.6%"}, {"compound": "COc1cc2nc(-c3ccc(C#N)cc3)[nH]c(=O)c2cc1OC", "growth": "113%"}, {"compound": "O=S(=O)(c1ccccc1)N1CCCc2ccccc21", "growth": "99.5%"}, {"compound": "O=C(Nc1ccc(Cl)cc1)Nc1ccc(Cl)c(Cl)c1", "growth": "21.5%"}, {"compound": "COc1cc(NCC(O)CN(CC(C)C)C2CCCC2)c2ncccc2c1", "note": "(stereo unspecified)", "growth": "88.8%"}, {"compound": "COc1ccc(Nn2c(SCC(=O)Nc3nc(-c4ccc(Cl)cc4)cs3)nc(C)c2C)cc1", "growth": "70.9%"}, {"compound": "COc1cccc2c1C(=O)c1c(O)c3c(c(O)c1C2=O)C[C@@](O)(C(=O)CO)C[C@@H]3O[C@H]1C[C@H](N)[C@@H](O)[C@H](C)O1", "growth": "18.4%"}, {"compound": "Clc1ccc(N2N=C(c3cccc(Nc4ccncc4)c3)CC2c2ccc3c(c2)OCO3)cc1", "note": "(stereo unspecified)", "growth": "20.7%"}, {"compound": "O=C(N/N=C/c1ccncc1)c1ccccc1Nc1cccc(C(F)(F)F)c1", "growth": "86.8%"}, {"compound": "COc1ccc(Cc2nc3cc(OC)c(OC)cc3c(=O)[nH]2)cc1", "growth": "65.7%"}, {"compound": "COc1ccc(-c2c[nH]c(C(=O)O)c2-c2cc(OC)c3c(c2OC)OCO3)cc1", "growth": "103%"}, {"compound": "Clc1ccc(N2N=C(c3cccc(Nc4ccncc4)c3)CC2c2ccccc2)cc1", "note": "(stereo unspecified)", "growth": "92.9%"}, {"compound": "COc1ccc(Cn2nc(-c3cc(OC)c(OC)c(OC)c3)c3c2CCc2cnoc2-3)cc1OC", "growth": "63.4%"}, {"compound": "Clc1nc(Cl)c2ncn(CC3(Cn4cnc5c(Cl)nc(Cl)nc54)COC3)c2n1", "growth": "-93.3% (active)"}, {"compound": "C(=N\\Nc1ncc(-c2cc3cc4c(cc3o2)OCO4)s1)/c1c[nH]c2ccccc12", "growth": "-43.8% (active)"}, {"compound": "COc1ccc(-c2nn(Cc3ccccc3)c3c2-c2oncc2CC3)cc1OC", "growth": "124%"}, {"compound": "COc1cc(/C=C/C(=O)c2c(C)oc3nc[nH]c(=O)c23)ccc1O", "growth": "100%"}, {"compound": "CCc1nc(C)cn1C(=O)OCc1nc2nc(Cl)nc(N3CCOCC3)c2[nH]1", "growth": "-48.1% (active)"}, {"compound": "O=C(Nc1ccccc1)Oc1ccccc1-c1ccccc1", "growth": "107%"}, {"compound": "COc1ccc(C(O)c2cc3c(N)c(C(=O)Nc4ccccc4)sc3nc2C)cc1", "note": "(stereo unspecified)", "growth": "12.6%"}, {"compound": "CCC(C)N(CCNc1cc(OC)cc2cccnc12)CCC(C)C", "note": "(stereo unspecified)", "growth": "66.4%"}]}]}
